# Reference: PubChem BioAssay (NCI)
# About 79,000 compounds went through this panel and 15% of them were active in at least one assay; those are over-represented in the sample as a whole. A number with no mark means an inactive call. Cut-off read from the data, not from the text of the source: active = growth inhibition above about 70%; inactive = the rest.
# Experiment: NCI Yeast Anticancer Drug Screen. Data for the mlh1 rad18 strain (AID 175)
# Settings: S. cerevisiae mlh1 rad18 strain growth inhibition; at 50.0 µM; active compounds read high
# Method: Growth inhibition of yeast strains with defined genetic alterations is measured as a screen for potential anti-cancer activity. Selected strains with alterations in DNA damage repair or cell cycle control were exposed to compounds and growth inhibition was measured relative to vehicle treated controls. The strain used in this assay is mlh1 rad18
row,Structure (SMILES),growth inhibition
1,C=C1C(=O)O[C@H]2[C@@H](O)[C@H](C)CCC[C@]3(C)O[C@H]3CC[C@@]3(C)O[C@@H]3C[C@@H]12,58.2%
2,CN(C)C(=O)C1(C)CC2CCC1C2 (stereo not given),-0.75%
3,C=C(Nc1ccc([N+](=O)[O-])cc1[N+](=O)[O-])c1c/c(=N\NC(N)=S)c2ccccc2o1,6.45%
4,CC(=O)c1cccc(NCn2nnc3ccccc32)c1,-34.5%
5,O=C1Nc2ncnc(Cl)c2Cc2ccccc21,-12.1%
6,C/C=C/C=N/N(C(=O)c1cc([N+](=O)[O-])cc([N+](=O)[O-])c1)C1=NC(c2ccccc2)C(c2ccccc2)=NN1 (stereo not given),26.3%
7,N#CC(c1ccccc1)N(CCc1ccccc1)C(=O)c1ccc(C(=O)N(CCc2ccccc2)C(C#N)c2ccccc2)cc1 (stereo not given),-11.3%
8,C=Cc1c2[n-]c(c1C)/C=c1\[n-]/c(c(C)c1C=C)=C\c1[n-]c(c(CCC(=O)O)c1C)/C=c1\[n-]/c(c(C)c1CCC(=O)O)=C\2.[Co],59.9%
9,O=C(O)c1scc2c1CCCC2,-39.6%
10,ClC(=Nc1cccc(Cl)c1)C(Cl)=Nc1cccc(Cl)c1,1.15%
11,CC(C/C=C(/C=O)C(C)CC(C)(C)C)CC(C)(C)C (stereo not given),61.8%
12,C=CC(=O)OCC(C)(C)[N+](=O)[O-],1.55%
13,Cc1nc2ccccc2nc1C,4.85%
14,NOCc1cc(Cl)sc1Cl,11.3%
15,CCCCCCCC(=O)NCCCC(C)Nc1cc(OC)cc2cccnc12 (stereo not given),28.1%
16,Cc1ccc(S(=O)(=O)N2CC(CCl)N(S(=O)(=O)c3ccc(C)cc3)CC2CCl)cc1 (stereo not given),20.9%
17,NC(=O)C1C2CC3C(C2O)C31C(N)=O (stereo not given),-28.7%
18,Cc1ccc(Nc2nc(C)c(C(=O)C/C(=N/NC(N)=S)C(=O)Nc3cc(Cl)cc(Cl)c3)s2)cc1,-27.8%
19,CCCc1[nH]nc(CCC(=O)N(Cc2ccccc2)Cc2ccccc2)c1CC,-18.1%
20,COc1ccc(S(=O)(=O)N2OC2c2ccccc2)cc1 (stereo not given),-6%

row,Structure (SMILES),growth inhibition
1,O=S(=O)(CCN1CCCCC1)c1ccc(F)cc1,9.95%
2,Cc1ccc(NC(=O)/C(CC(=O)c2c[n+](=O)c3ccccc3n2O)=N\NC(=O)C[n+]2ccccc2)cc1,-0.85%
3,CC(=O)Nc1ccc(/C=N\N=C\c2ccc(NC(C)=O)cc2)cc1,28.6%
4,O=c1c2c([nH]c3c1ccc1[nH]c4c(c(=O)c13)CCCC4)CCCC2,-2.3%
5,O=C1OCCc2c1[nH]c1ccccc21,17.6%
6,Cc1ccc(S(=O)(=O)c2ccccc2C)s1,-12.1%
7,CCOC(=O)N(C)Cc1ccc(Cl)cc1,21.4%
8,C=C(C)CN(Cc1ccccc1)C1CCCCCCC1,-17.6%
9,COc1ccc2c3c([nH]c2c1)CCN(Cc1ccccc1)C3,1.1%
10,CC1=CC(=C2C=CC(=O)C=C2)C=C(C)N1C,-3.65%
11,Cn1c(=O)c2c(nc(Cl)n2Cc2ccccc2)n(C)c1=O,21.4%
12,COc1cc(/C=C/c2ccc([N+](=O)[O-])cc2[N+](=O)[O-])ccc1O,25.9%
13,C[C@]12C(=O)OC[C@H](c3ccccc3)N1C(=O)N(Cc1ccccc1)[C@@H]2CO,-9.5%
14,CC1CS(=O)(=O)O1 (stereo not given),6.8%
15,CCCc1c(C(=O)OCC)[nH]c(-c2ccc(-c3[nH]c(C(=O)OCC)c(CCC)c3C(=O)OCC)s2)c1C(=O)OCC,-16.1%
16,C=C1CC(C)(C)CN(Cc2ccc([N+](=O)[O-])cc2)C(C(=O)OC)=C1C(=O)OC,13.2%
17,CCCCCCCCCc1cc[n+](C2=C([O-])C3=C(C(=O)C2=O)C2c4ccccc4C3c3ccccc32)cc1,60.3%
18,O=C(CC(O)(C(F)(F)F)C(F)(F)F)c1cccc(S(=O)(=O)N2CCOCC2)c1,22.8%
19,CC12CCCCC1=C(F)C(F)(F)S2 (stereo not given),17.7%
20,CCC(=O)Nc1cc(C)ccc1Cl,-0.6%
